Compound activity from PubChem BioAssay.
TDP1 inh – qHTS Assay for Inhibitors of Tyrosyl-DNA Phosphodiesterase (TDP1). Tyrosyl-DNA phosphodiesterase 1 (Homo sapiens), Q9NUW8. recombinant TDP1, AlphaScreen DNA substrate cleavage. Potency, µM (doses to about 130 µM), hits mostly inhibitors. hit rate 0.28% among 350,000; further: nearly all actives have a fitted effect of over 40% in size
Target sequence (Q9NUW8 whole entry, looked up): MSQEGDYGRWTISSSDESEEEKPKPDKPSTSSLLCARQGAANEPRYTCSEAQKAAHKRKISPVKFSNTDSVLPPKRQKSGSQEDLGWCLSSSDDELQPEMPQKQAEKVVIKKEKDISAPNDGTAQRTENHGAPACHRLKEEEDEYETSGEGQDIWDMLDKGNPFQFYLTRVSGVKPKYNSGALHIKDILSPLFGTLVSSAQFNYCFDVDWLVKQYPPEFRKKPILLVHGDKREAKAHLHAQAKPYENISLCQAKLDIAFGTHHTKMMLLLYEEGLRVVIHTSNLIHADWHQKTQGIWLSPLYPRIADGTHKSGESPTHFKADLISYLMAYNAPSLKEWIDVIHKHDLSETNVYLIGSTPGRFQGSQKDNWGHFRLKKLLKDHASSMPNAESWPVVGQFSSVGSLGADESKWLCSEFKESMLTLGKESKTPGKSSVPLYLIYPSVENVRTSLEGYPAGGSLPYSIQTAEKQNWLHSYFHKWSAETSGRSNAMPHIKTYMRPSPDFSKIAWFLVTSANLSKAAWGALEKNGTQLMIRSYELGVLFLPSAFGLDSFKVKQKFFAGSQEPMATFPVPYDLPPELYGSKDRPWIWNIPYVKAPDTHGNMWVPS
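Here, a 5' biotin and 3' phosphotyrosine-FITC DNA oligonucleotide reports Tdp1 activity: intact substrate bridges AlphaScreen beads, while cleavage leaves a 3' phosphate and drops signal. All incubations at room temperature.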
Giardia killer – Small Molecules that selectively kill Giardia lamblia: qHTS | Giardia lamblia trophozoite viability | activity change, % at 7.66 µM, hits read low | hit rate 0.15% among 340,000 | AID 540267, 2011; in the data active means activity change below about -80%; inconclusive means between about -30% and that limit;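 further: parasites exposed to compound for two days anaerobically before the ATP read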
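Media and compound were dispensed first, then trophozoites at 100 cells/well; plates sat 48 hrs at 37 deg C without oxygen before ATP luminescence reagent was added and read after 15-30 min at room temperature.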
TDP1 cell CPT – qHTS for Inhibitors of human tyrosyl-DNA phosphodiesterase 1 (TDP1): qHTS in cells in presence of CPT; chicken DT40 Tdp1-/-;hTDP1 cells + 20 nM CPT, ATP luminescence, 48 h; Potency, µM (series often up to 46.2 µM), most hits filed as inhibitors; hit rate 12% among 420,000; AID 686979, 2013; further: nearly all actives have a fitted effect of over 55% in size
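Chicken DT40 Tdp1-/- cells stably complemented with human TDP1 were seeded at 400 cells/well in medium containing 20 nM camptothecin, exposed to pin-transferred compounds, and grown at 37 °C for at least 48 hr. Viability was read as ATP luminescence.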
TDP1 cell noCPT – qHTS for Inhibitors of human tyrosyl-DNA phosphodiesterase 1 (TDP1): qHTS in cells in absence of CPT | hit rate 15% among 420,000 | AID 686978, 2013 | Potency, µM (titrated, usually from 46.2 µM), hits mostly inhibitors | DT40 Tdp1-/- hTDP1 cells, no CPT, ATP luminescence, 48 h; further: nearly all actives have a fitted effect of over 55% in size
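Camptothecin absent (DMSO only). Human TDP1-complemented DT40 knockout cells, 400 cells/well, 37 °C for minimum 48 hr; ATP measured via CellTiter-Glo, 30 min dark incubation, luminescence.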
ELG1 repair inh – qHTS screen for small molecules that inhibit ELG1-dependent DNA repair in human embryonic kidney (HEK293T) cells expressing luciferase-tagged ELG1. HEK293T ELG1-luciferase reporter, luminescence, 16 h; DNA damage induced by 5-fluorouridine. Potency, µM (doses to about 46.1 µM), most hits filed as inhibitors. hit rate 2.3% among 330,000. AID 504467, 2011; further: nearly all actives have a fitted effect of over 55% in size
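DMSO vehicle served as the neutral condition. Each well held 2,000 cells given 5-fluorouridine plus compound; after 16 hr at 37 °C/5% CO2, ONE-Glo was added and luciferase measured 30 min later.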
IL1B secr inh – qHTS for Inhibitors of Inflammasome Signaling: IL-1-beta AlphaLISA Primary Screen; THP-1 LPS/ATP IL-1B secretion, AlphaLISA, 16 h; active compounds read low; AID 743279, 2014; activity change, % at 57.5 µM; hit rate 4.7% among 360,000; in the data active means activity change below about -50%; inconclusive means mostly about -30% to -49%
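THP-1 cells pretreated 1 hr with compounds (up to 57.5 uM final), then stimulated with LPS (250 ng/mL final) plus ATP (1.25 mM final); secreted IL-1B measured by AlphaLISA after 16 hr, decreased signal indicating inhibition.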
Of the large screens only hits and unclear results are named; the others gave an inactive call; ! = not active in a repeat. An excerpt weighted towards active compounds, which were near 19% of everything screened. Unless noted, the call rests on the fitted dose curve; in most records, active means well fitted curve in the direction sought with a large enough effect; inconclusive means small, poorly fitted or top-dose-only effect, or another doubt; inactive means no such curve, though single readings can be large; an effect the other way counts as inactive or inconclusive.

CCCCc1cc2c(=O)c(C(=O)OC)c[nH]c2cc1OCc1ccccc1	none (no result: TDP1 inh, Giardia killer, ELG1 repair inh, IL1B secr inh)
CCC(=O)Nc1cc2c3c(c1)CCN3C(=O)CC2	none
O=C(CCNc1ccc(F)cc1)c1cccc([N+](=O)[O-])c1	TDP1 cell CPT 16.4µM, TDP1 cell noCPT 23.1µM
CCOC(=O)N1CCC(NC(=O)C2CCN(C(=O)c3cc4oc(C)cc4n3Cc3c(F)cccc3Cl)CC2)CC1	TDP1 cell CPT inconclusive, TDP1 cell noCPT 15µM, ELG1 repair inh inconclusive
CCN(CC)CCN(C(=O)/C=C/c1cccs1)c1nc2ccc(OC)cc2s1	none (no result: TDP1 inh, ELG1 repair inh)
COc1ccc(S(=O)(=O)Nc2cc3c(C(C)=O)c(C)oc3c3ccccc23)cc1	TDP1 cell CPT 0.651µM, TDP1 cell noCPT 0.651µM
Cc1ccc(CNC(=O)CSc2nc3n[nH]c(C)c3c(=N)n2-c2ccccc2Cl)cc1	TDP1 cell CPT 18µM, TDP1 cell noCPT 23µM (no result: Giardia killer, ELG1 repair inh, IL1B secr inh)
O=S(=O)(Nc1nc2n(n1)C(c1ccc(F)cc1)C=C(c1ccccc1)N2)c1ccccc1 (centres undefined)	TDP1 cell CPT inconclusive, TDP1 cell noCPT 21µM (no result: Giardia killer, ELG1 repair inh, IL1B secr inh)
O=C(c1ccccc1)c1ccc(OCC(O)CNC2CCCc3ccccc32)cc1 (centres undefined)	TDP1 cell CPT 16µM, TDP1 cell noCPT inconclusive
COc1ccc(-c2cc(CNS(=O)(=O)c3ccccc3)on2)cc1	TDP1 cell noCPT inconclusive
O=C(c1cccs1)N1CCN(Cc2cn[nH]c2-c2ccc(F)cc2F)CC1	IL1B secr inh -50.6 (no result: TDP1 inh)
Cc1ccc(N(CC(O)CN2CCCC2)S(=O)(=O)c2ccc(C)cc2)cc1 (centres undefined)	none
Cn1c(=O)oc2cc(S(=O)(=O)NCc3ccc(C(=O)O)cc3)ccc21	none
CC1CCCCN1C(=O)c1cc2nc(-c3ccccc3)cc(-c3ccccc3)n2n1 (centres undefined)	TDP1 cell CPT 16µM, TDP1 cell noCPT 23µM, ELG1 repair inh 16µM, IL1B secr inh -61
Cc1cc(C)c2oc(-c3cccc(NC(=O)COc4ccccc4Cl)c3C)nc2c1	TDP1 cell noCPT inconclusive (no result: Giardia killer, ELG1 repair inh, IL1B secr inh)
CCOC(=O)C(CC)Sc1ccc2nnc(-c3ccc(F)cc3)n2n1 (centres undefined)	TDP1 cell CPT 20µM, TDP1 cell noCPT inconclusive (no result: ELG1 repair inh, IL1B secr inh)
Cc1ccc(S(=O)(=O)NCCC(=O)N2CCN(S(=O)(=O)c3ccccc3)CC2)cc1C	TDP1 cell CPT inconclusive (no result: TDP1 inh)
Cc1cccc(-n2c(O)c(C=Nc3ccc4c(c3)OCO4)c3ccccc3c2=O)n1	TDP1 cell CPT inconclusive, TDP1 cell noCPT inconclusive, ELG1 repair inh inconclusive, IL1B secr inh inconclusive
CCCN(C(=O)Cn1ncc2c(=O)oc3ccccc3c21)c1cccc(C)c1	TDP1 cell CPT 23.1µM!, TDP1 cell noCPT 20.6µM (no result: ELG1 repair inh)
COC(=O)c1sccc1S(=O)(=O)Nc1ccc(Cl)cc1	TDP1 cell noCPT inconclusive
COC(=O)C(CCSC)NC(=O)Cn1ncc2c(=O)oc3ccccc3c21 (centres undefined)	TDP1 cell CPT inconclusive, ELG1 repair inh inconclusive, IL1B secr inh -55.0
O=S(=O)(Nc1nc2n(n1)C(c1ccc(F)cc1)C=C(c1ccc(Cl)cc1)N2)c1ccccc1 (centres undefined)	none (no result: Giardia killer, ELG1 repair inh, IL1B secr inh)
O=C(CSc1nnc(CNC(=O)C23CC4CC(CC(C4)C2)C3)n1-c1ccccc1)Nc1ccccc1	TDP1 cell CPT inconclusive, TDP1 cell noCPT inconclusive
NC(=O)CC(NC(=O)c1ccc(Br)cc1)c1ccc(N2CCN(c3ccccn3)CC2)c([N+](=O)[O-])c1 (centres undefined)	TDP1 cell CPT 23µM, TDP1 cell noCPT 21µM, ELG1 repair inh inconclusive
Nc1cccc(Oc2ccc3c(c2)C(=O)N(CC2CCCO2)C3=O)c1 (centres undefined)	ELG1 repair inh inconclusive
O=C1CSC(c2ccccc2)N1Cc1ccccc1 (centres undefined)	none (no result: Giardia killer, TDP1 cell CPT, TDP1 cell noCPT, IL1B secr inh)
CC(=O)c1ccc(OCC(C)Oc2ccc(C#N)cc2)cc1 (centres undefined)	TDP1 cell CPT inconclusive, TDP1 cell noCPT 23.1µM
CN(c1cccc(NC(=O)Nc2cccc(Cl)c2)c1)S(C)(=O)=O	TDP1 cell CPT inconclusive, TDP1 cell noCPT 16µM
CCCCCCn1c(SCC#N)nc2ccccc2c1=O	TDP1 cell CPT inconclusive, TDP1 cell noCPT inconclusive (no result: TDP1 inh, ELG1 repair inh, IL1B secr inh)
N#Cc1nc(Nc2ccccc2)nc(NC2CCCC2)n1	none (no result: Giardia killer, TDP1 cell CPT, TDP1 cell noCPT, ELG1 repair inh, IL1B secr inh)
FC(F)(F)c1ccc2c(c1)NCC1CCCN21 (centres undefined)	none
Cc1ccc2c(CNC3CCC(C)CC3)c(C(=O)O)n(Cc3cccc(F)c3)c2c1 (centres undefined)	TDP1 cell CPT inconclusive, TDP1 cell noCPT inconclusive (no result: Giardia killer, ELG1 repair inh, IL1B secr inh)
Oc1ccc(C[C@H]2CNC(=S)N2C[C@H]2CCCN2C[C@H](Cc2ccccc2)N2C[C@H](Cc3ccc(O)cc3)N(CC3CCCCCC3)C2=S)cc1	TDP1 cell CPT 15µM, TDP1 cell noCPT 16µM (no result: TDP1 inh, Giardia killer, ELG1 repair inh)
CC(=O)c1ccc(N2CCN(C(=O)CCC(=O)c3cccs3)CC2)cc1	none
O=C(CCc1nc2ccccc2c(=O)[nH]1)N1CCN(c2ccccc2Cl)CC1	TDP1 cell CPT 21µM, TDP1 cell noCPT 16µM, ELG1 repair inh inconclusive
CCC(Sc1nc2ncccc2[nH]1)C(=O)Nc1cccc(OC)c1 (centres undefined)	TDP1 cell CPT inconclusive, TDP1 cell noCPT inconclusive (no result: Giardia killer, ELG1 repair inh, IL1B secr inh)
